According to the supplement of paper PMC11732987, “Enantioselective OTUD7B fragment discovery through chemoproteomics screening and high-throughput optimisation” (Communications Chemistry, 2025):

Columns and labels:
Experiment in all cases: log2 ratio of Biotin-Ahx-Ub-VS probe labelling (fragment/DMSO); higher = less target engagement (more negative = stronger competition), active = hit call of the paper (q ≤ 0.05, log2 ratio ≤ -1)
Conditions in all cases: compound concentration: 200 uM; treatment time: 3 h
ALG13 = target: T1, ALG13 (UniProt Q9NP73)
T1 sequence (whole entry): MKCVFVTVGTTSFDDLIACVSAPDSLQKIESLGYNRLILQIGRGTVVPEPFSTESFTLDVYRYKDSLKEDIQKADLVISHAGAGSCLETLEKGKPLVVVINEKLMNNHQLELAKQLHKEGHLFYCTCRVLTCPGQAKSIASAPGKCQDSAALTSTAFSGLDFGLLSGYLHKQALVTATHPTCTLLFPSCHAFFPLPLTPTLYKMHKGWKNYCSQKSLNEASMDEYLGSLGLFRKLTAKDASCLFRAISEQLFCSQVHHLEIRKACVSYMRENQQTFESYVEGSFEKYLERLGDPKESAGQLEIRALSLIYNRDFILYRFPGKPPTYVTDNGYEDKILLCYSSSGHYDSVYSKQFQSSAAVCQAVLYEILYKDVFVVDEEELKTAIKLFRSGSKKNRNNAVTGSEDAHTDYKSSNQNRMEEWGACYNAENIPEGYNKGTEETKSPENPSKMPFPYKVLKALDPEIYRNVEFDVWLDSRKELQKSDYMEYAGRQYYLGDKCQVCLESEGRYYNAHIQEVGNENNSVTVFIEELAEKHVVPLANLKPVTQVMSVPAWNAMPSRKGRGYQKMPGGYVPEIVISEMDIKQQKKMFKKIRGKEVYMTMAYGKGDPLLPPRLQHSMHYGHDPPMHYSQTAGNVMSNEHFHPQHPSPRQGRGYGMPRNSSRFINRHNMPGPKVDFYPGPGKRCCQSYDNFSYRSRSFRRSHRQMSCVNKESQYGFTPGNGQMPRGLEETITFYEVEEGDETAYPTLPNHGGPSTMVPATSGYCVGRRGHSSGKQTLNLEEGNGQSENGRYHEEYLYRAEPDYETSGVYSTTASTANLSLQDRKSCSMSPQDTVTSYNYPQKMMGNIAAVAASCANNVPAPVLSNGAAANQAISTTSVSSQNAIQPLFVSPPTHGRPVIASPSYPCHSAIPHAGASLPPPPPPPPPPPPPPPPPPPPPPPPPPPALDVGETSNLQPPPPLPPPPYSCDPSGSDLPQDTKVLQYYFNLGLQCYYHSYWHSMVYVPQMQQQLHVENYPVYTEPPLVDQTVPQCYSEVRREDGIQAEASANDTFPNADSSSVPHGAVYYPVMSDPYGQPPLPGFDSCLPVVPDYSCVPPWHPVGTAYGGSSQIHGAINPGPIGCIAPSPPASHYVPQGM
Summary of the method: (§1)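 Average log2 ratios of fragment over vehicle were obtained by unpaired t-test from global-median-normalised Spectronaut label-free quantities. Proteins with ≥2 unique peptides were included. HEK293T lysate (495 µg per sample) was treated in triplicate with fragment at 200 µM or vehicle for 3 h, then with Biotin-Ahx-Ub-VS at 0.5 µM final for 1 h, and labelled DUBs were NeutrAvidin-enriched and run by diaPASEF LC-MS/MS.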

ATXN3 = ATXN3 (UniProt P54252)
Summary of the method: as §1

BAP1 = target: T2, BAP1 (UniProt Q92560)
T2 sequence (whole entry): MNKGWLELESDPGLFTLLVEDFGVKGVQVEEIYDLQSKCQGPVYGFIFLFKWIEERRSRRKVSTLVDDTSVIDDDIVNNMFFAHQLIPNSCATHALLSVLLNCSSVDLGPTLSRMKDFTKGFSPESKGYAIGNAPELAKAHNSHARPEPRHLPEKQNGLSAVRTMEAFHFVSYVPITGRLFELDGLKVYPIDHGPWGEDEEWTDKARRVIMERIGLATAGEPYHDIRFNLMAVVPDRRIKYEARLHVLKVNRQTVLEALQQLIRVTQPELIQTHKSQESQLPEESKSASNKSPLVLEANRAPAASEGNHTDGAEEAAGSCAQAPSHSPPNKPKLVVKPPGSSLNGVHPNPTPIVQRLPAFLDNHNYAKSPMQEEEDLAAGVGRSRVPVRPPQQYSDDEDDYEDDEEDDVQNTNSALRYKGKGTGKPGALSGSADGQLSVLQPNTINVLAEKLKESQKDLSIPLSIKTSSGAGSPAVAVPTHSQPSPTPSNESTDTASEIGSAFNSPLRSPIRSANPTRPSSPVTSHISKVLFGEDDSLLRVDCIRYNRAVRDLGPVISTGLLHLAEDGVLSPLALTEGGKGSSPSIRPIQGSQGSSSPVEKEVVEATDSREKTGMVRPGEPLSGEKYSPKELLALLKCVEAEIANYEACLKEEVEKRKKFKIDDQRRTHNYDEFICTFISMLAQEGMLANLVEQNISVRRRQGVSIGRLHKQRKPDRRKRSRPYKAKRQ
Summary of the method: as §1

EIF3F = EIF3F (UniProt O00303)
Summary of the method: as §1

EIF3H = EIF3H (UniProt O15372)
Summary of the method: as §1

FAM105A = target: T3, FAM105A (UniProt Q9NUU6)
T3 sequence (whole entry): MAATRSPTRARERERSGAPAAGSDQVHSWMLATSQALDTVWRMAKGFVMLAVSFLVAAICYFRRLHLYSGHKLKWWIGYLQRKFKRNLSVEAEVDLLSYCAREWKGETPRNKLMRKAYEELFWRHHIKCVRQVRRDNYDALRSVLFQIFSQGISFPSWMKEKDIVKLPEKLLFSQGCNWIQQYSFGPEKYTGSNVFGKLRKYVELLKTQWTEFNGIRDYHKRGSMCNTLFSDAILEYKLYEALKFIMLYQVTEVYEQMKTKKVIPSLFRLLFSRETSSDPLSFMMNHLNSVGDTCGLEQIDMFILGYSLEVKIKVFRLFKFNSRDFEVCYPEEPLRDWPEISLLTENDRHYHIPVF
Summary of the method: as §1

OTUB1 = OTUB1 (UniProt Q96FW1)
Summary of the method: as §1

OTUD4 = target: T4, OTUD4 (UniProt Q01804)
T4 sequence (whole entry): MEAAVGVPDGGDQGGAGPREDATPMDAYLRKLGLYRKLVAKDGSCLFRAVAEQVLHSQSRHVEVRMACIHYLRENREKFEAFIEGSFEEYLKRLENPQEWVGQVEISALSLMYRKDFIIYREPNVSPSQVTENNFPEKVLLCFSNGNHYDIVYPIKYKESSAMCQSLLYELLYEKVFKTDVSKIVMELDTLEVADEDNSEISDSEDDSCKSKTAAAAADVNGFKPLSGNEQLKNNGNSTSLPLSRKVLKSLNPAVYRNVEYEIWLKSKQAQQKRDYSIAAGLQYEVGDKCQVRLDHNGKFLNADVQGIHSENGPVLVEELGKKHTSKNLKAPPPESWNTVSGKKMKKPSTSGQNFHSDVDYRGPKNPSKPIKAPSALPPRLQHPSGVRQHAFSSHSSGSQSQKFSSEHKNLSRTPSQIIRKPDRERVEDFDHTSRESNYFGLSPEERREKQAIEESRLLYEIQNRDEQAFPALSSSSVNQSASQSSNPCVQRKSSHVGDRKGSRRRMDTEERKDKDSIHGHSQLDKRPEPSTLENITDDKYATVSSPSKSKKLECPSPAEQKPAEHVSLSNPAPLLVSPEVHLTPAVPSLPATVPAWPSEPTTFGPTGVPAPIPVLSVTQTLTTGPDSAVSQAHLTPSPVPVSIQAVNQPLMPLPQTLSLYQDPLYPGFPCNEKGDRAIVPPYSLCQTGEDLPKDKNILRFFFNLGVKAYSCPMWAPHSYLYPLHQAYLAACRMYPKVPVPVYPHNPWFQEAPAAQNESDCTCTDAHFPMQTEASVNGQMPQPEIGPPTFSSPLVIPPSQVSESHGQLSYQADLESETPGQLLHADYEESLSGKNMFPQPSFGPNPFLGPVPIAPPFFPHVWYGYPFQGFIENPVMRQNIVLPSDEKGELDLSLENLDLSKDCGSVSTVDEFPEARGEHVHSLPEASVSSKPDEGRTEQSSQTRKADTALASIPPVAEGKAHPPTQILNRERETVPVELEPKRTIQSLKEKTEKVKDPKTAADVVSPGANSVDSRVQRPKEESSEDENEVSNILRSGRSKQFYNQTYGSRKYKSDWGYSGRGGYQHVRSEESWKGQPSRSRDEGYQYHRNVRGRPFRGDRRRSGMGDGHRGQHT
Summary of the method: as §1

OTUD5 = target: T5, OTUD5 (UniProt Q96G74)
T5 sequence (whole entry): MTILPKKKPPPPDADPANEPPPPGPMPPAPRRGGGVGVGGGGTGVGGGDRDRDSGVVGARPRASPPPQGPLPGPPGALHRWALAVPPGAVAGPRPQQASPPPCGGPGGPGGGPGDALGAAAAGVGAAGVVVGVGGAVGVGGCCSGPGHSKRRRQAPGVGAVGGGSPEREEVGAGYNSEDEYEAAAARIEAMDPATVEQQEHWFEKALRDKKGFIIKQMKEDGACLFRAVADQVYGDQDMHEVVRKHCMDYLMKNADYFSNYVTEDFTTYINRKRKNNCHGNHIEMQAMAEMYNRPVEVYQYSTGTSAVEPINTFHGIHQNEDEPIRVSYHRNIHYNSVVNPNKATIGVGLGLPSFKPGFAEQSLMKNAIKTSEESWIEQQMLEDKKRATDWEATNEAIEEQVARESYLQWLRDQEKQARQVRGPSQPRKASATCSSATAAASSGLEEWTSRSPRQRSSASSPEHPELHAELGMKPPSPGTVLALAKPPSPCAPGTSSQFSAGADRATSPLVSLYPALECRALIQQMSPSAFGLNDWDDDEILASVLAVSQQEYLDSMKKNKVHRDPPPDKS
Summary of the method: as §1

Measured: log2 ratio of Biotin-Ahx-Ub-VS probe labelling

ATXN3, sequence (P54252 whole entry): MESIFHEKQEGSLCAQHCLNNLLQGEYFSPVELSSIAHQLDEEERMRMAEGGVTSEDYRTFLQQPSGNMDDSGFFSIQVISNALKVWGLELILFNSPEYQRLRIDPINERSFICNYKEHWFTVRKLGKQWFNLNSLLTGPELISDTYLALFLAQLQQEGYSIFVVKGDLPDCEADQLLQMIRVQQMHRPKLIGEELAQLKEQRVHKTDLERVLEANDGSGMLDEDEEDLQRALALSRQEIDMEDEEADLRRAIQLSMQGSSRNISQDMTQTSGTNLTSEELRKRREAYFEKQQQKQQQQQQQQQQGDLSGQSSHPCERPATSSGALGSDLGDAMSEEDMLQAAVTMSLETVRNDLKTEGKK
EIF3H, sequence (O15372 whole entry): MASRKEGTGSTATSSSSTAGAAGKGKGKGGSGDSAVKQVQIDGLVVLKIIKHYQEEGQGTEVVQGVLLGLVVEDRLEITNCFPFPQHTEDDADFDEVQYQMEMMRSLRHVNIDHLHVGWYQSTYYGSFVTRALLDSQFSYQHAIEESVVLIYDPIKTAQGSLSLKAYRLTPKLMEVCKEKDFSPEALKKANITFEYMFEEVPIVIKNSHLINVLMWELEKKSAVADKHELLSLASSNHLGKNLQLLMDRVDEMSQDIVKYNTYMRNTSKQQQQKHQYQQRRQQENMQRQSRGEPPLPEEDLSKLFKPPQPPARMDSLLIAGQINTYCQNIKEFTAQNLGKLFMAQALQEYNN
OTUB1, sequence (Q96FW1 whole entry): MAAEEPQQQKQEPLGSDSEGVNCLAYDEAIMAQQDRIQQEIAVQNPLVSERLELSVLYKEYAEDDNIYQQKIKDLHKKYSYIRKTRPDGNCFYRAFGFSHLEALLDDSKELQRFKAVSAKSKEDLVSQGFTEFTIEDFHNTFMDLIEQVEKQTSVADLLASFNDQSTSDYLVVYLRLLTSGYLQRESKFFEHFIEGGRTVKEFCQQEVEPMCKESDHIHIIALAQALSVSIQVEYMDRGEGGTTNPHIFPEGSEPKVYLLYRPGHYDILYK
EIF3F, sequence (O00303 whole entry): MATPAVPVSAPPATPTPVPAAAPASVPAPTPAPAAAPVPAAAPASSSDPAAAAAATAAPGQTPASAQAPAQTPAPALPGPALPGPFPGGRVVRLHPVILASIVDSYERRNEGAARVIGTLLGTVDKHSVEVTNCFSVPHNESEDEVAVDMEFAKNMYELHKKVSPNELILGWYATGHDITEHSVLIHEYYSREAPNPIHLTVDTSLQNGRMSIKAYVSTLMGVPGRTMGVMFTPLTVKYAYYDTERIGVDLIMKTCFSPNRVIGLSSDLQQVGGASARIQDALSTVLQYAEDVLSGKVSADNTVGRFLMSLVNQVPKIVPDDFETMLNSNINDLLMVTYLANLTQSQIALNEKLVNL

O=C(CCl)N(C1CCCC1)C1CCS(=O)(=O)C1 (centres undefined)
inactive: ALG13 0.338 | ATXN3 -0.109 | BAP1 -0.0673 | EIF3F -0.335 | EIF3H 0.00604 | FAM105A 0.169 | OTUB1 -0.343 | OTUD4 0.0168 | OTUD5 -0.379
